This is an account of results in PubChem BioAssay (EPA / NIEHS).

Structures are written as SMILES. Calls of active or inactive are those of the source. Rule for the calls: active = hit-call score of the fitted dose curve at least 0.9, where 1 is the maximum; inactive = score below 0.9.

The target in this test is X-box-binding protein 1 (Homo sapiens) (UniProt P17861). Kind of test: ATG_Xbp1_CIS: Attagene CIS-FACTORIAL HepG2 Assay for human X-box Binding Protein 1 (XBP1) (AID 2282972). The note with it: HepG2 XBP1 cis-element reporter, Attagene multiplex; actives raise or lower the signal. The method, then: ATG_CIS is a cell-based, multiplexed-readout assay that uses HepG2, a human liver cell line, with measurements taken at 24 hours after chemical dosing in a 24-well plate.ATG_Xbp1_CIS is one of 52 assay component(s) measured or calculated from the ATG_CIS assay. It is designed to make measurements of mRNA induction, a form of inducible reporter, as detected with fluorescence intensity signals by Reverse transcription polymerase chain reaction (RT-PCR) and Capillary electrophoresis technology.Data from the assay component ATG_Xbp1_CIS was analyzed into 1 assay endpoint. This assay endpoint, ATG_Xbp1_CIS, was analyzed with bidirectional fitting relative to DMSO as the negative control and baseline of activity. Using a type of inducible reporter, measures of mRNA for gain or loss-of-signal activity can be used to understand the reporter gene at the transcription factor-level as they relate to the gene XBP1. Furthermore, this assay endpoint can be referred to as a primary readout, because this assay has produced multiple assay endpoints where this one serves a reporter gene function. To generalize the intended target to other relatable targets, this assay endpoint is annotated to the dna binding intended target family, where the subfamily is basic leucine zipper.
Sequence of X-box-binding protein 1 (Homo sapiens) (P17861 whole entry, looked up): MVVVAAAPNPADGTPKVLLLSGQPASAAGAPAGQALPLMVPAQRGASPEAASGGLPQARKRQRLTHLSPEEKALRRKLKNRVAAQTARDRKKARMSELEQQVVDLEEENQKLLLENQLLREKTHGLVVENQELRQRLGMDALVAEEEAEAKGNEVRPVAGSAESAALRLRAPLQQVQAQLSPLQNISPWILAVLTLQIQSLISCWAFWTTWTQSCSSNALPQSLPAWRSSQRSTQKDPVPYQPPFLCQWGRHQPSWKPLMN
Human liver HepG2 cells are transiently transfected with multiple reporter transcription units (MRTUs) in 6-well plates using FuGene 6 reagent (Roche; 3 ml FuGene/1 mg DNA). The MRTU constructs are regulated by a cis-regulating element (promoter). […] A major difference between the CIS and TRANS system is that in CIS activities of endogenous TFs are measured, whereas the TRANS assay evaluates changes in activities of exogenous, chimeric NR-Gal4 proteins. […] At the end of 24 hour incubation, total RNA was isolated using TriZol reagent (Invitrogen). The isolated RNA is then reverse-transcribed using oligo(dT) primer and Mo-MLV reverse transcriptase (Invitrogen) with DNAse I (Ambion) treatment for 30 min. The one-tenth of the produced cDNA was amplified by PCR using Taq DNA polymerase (Invitrogen) and two reporter sequence-specific primers. The PCR products were fluorescently labeled by primer extension with 6-arboxyfluorescein (6-FAM) 5'-labeled reporter sequence-specific primer (2 min at 95 C, 20 s at 68 C and 10 min at 72 C) and these products were digested with 5U of HpaI (New England Biolabs) for 2h at 37 C. The fragments were purified using Qiaquick PCR columns (Qiagen), analyzed on an ABI 3130xL genetic analyzer (Applied Biosystems) with peak positions identified by using a set of X-rhodamine (ROX)-labeled MapMarker1000 molecular weight standards (BioVentures). The raw capillary electrophoresis data was processed using Attagraph software (Attagene).
On to `CC12CCC(CC1)C(C)(C)O2`, for which the outcome was inactive. Consider `CCC[Si](OC)(OC)OC`, for which the call was inactive.

Take `CC1=CP(=O)(c2ccccc2)CC1` (stereo not given): the compound was called inactive. Consider `CC1C(C)(C)C2=C(C(=O)CCC2)C1(C)C` (stereo not given), for which the result was inactive. In the case of `C=CC(=O)OCC(C)OCC(C)OCC(C)OC(=O)C=C` (stereo not given), the outcome was inactive. In the case of `O=C(O[C@@H]1Cc2c(O)cc(O)cc2O[C@@H]1c1cc(O)c(O)c(O)c1)c1cc(O)c(O)c(O)c1`, the compound was classed as inactive. Regarding `O=C(O)CCC(=O)O`, the compound was called inactive. Turning to `Nc1ccc(O)c([N+](=O)[O-])c1`, the outcome was inactive. With `CCCCCC1=CCCC1=O`, the compound was classed as inactive. The same measure, in the same setting: the same measure for `Cn1cccc1`: “inactive”; for `CCCCC1C(=O)N(c2ccccc2)N(c2ccccc2)C1=O`: “inactive”. Turning to `COCC(=O)O`, the compound was classed as inactive. Take `CC1(C)C(=O)N(CO)C(=O)N1CO`: the outcome was inactive. As for `C=CC(=O)NCOCCCC`, the outcome was inactive. Regarding `Nc1ccc(C(=O)OCCCOC(=O)c2ccc(N)cc2)cc1`, the compound was classed as inactive. Same read-out and setting: the same measure for `CCc1cccc(CC)c1`: “inactive”. With `Cc1ccccc1CCO`, the compound was called inactive.

Regarding `CCCCC1CCC(=O)O1` (stereo not given), the call was inactive. For the compound `C=CCNCC=C`, the call was inactive.

`CCCSSCCC`: the compound was called inactive. Same read-out and setting: the same measure for `Nc1ccc(Cl)c(N)c1`: “inactive”; for `CCOC(=O)c1ccc(C)cc1`: “inactive”. As for `C=C(C)[C@@H]1CC=C(C)CC1`, the call was inactive. Regarding `O=C1CCCCCCCCCCC1`, the result was inactive. On the same count and under the same terms, the same measure for `Cc1ccc(S(=O)(=O)N=C=O)cc1`: “inactive”; for `CC1=CCC(C(C)C)C=C1` (stereo not given): “inactive”. `c1ccc(Nc2cccc3ccccc23)cc1`: the AC50 (commonly the concentration giving half of the maximal activity seen) was 53.5 µM (active). Take `CCCCCCCCCCCC(=O)OCC`: the call was inactive. As for `Oc1ccccc1Cc1ccccc1O`, the AC50 was 144 µM (active). On the same count and under the same terms, next, `C=CC(=O)OCCCCCCOC(=O)C=C`: 26.6 µM (active). In the case of `N#Cc1ccc(C2CCCc3cncn32)cc1` (stereo not given), the compound was classed as inactive. For the compound `CC1(C)CC(O)CC(C)(C)N1[O]`, the call was inactive. For the compound `COc1ccc(-c2coc3cc(O)cc(O)c3c2=O)cc1`, the AC50 is 100 µM (active). As for `CCCCCCCC(=O)OCC`, the outcome was inactive. Turning to `CCc1occc(=O)c1O`, the compound was called inactive. On the same count and under the same terms, next, `CCCC(C)C(=O)OCC` (stereo not given): “inactive”.

For the compound `CC(C)[N+](C)(CCOC(=O)C1c2ccccc2Oc2ccccc21)C(C)C`, the outcome was inactive.

Regarding `CC(CC=O)CC(C)(C)C` (stereo not given), the compound was called inactive. On the same count and under the same terms, next, `CC(C)CC(=O)OCc1ccccc1`: “inactive”; `Cc1noc(NS(=O)(=O)c2ccc(N)cc2)c1C`: “inactive”.
